# Test results taken from PubChem BioAssay AID1851 (National Center for Advancing Translational Sciences (NCATS), 2009).
# Where “and” joins values, the source holds several entries; their conditions need not be identical. Equal values may be shown once. In all, about 16,000 compounds went through this assay and about 2,600 (16%) were called active. Not shown: some 20% with an inconclusive outcome. These entries were drawn from the full list. More than one record can exist for a structure, and the calls need not agree. A number with no mark means an inactive call. Calls come from the whole dose curve; as a rule, active = well fitted curve in the direction sought with a large enough effect; inconclusive = small, poorly fitted or top-dose-only effect, or effect the other way; inactive = no such curve, though single readings can be large or run the other way.
# Target: Cytochrome P450 2D6 (Homo sapiens) (UniProt P10635)
# Sequence (P10635 whole entry, looked up): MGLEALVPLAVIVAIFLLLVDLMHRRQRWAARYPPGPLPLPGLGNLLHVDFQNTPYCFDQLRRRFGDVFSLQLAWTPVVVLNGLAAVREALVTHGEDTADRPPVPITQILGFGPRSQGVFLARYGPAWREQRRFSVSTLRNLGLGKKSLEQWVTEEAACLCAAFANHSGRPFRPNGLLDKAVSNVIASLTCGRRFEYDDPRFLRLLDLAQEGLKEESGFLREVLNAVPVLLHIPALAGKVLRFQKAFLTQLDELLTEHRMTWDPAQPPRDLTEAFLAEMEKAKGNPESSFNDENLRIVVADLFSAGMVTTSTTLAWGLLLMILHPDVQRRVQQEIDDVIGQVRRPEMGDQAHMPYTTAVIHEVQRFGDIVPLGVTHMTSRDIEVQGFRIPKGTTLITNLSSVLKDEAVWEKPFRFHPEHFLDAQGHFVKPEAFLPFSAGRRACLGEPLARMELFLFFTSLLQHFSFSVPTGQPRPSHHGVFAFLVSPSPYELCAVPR
# Test: Cytochrome panel assay with activity outcomes
# Conditions: recombinant CYP, pro-luciferin dealkylation, luminescence, p450-cyp2d6; series mostly up to 57.1 µM
# % is set by controls: 0 for no effect and ±100 for the full control effect.
Structure (SMILES),AC50,"activity, negative = inhibition"
Cc1ccc(C)c(NC(=O)Cn2nnc(C(=O)NCc3cccs3)c2N)c1,inactive,
CCOC(=O)c1sc(N(Cc2ccccc2)C(=O)CN2C(=O)CN(C)C2=O)nc1C,inactive,
N#Cc1cc(-c2ccc(Cl)cc2)cnc1Sc1ccc(F)cc1,inactive,
CC(=O)NCCNc1ncnc2ccc(-c3ccccc3C(F)(F)F)cc12,20 µM (active),
CSc1nc(C)c(CCOC(=O)c2cccc(C)c2)c(=O)[nH]1,inactive,
CC(C)NC(=O)N1CCC2(CC1)CCN(C(=O)c1cc(C(F)(F)F)cc(C(F)(F)F)c1)CC2,inactive,
Cc1cc(NS(=O)(=O)c2ccc(NC(=O)CN3C(=O)c4ccccc4C3=O)cc2)nc(C)n1,inactive,
COCCn1c(=O)c(-c2cn(C)c3ccccc23)nc2cnc(Oc3cccc(Cl)c3)nc21,inactive,
NC(=NCc1ccc(Cl)c(Cl)c1)NC(=O)c1nc(Cl)c(N)nc1N,12.6 µM (active),
N#Cc1c(N)nc2c(c1-c1cccc(O)c1)CCCCCC2,inactive,
Clc1ccc(CSc2nccn2Cc2ccccc2)cc1,5.01 µM (active),
Cc1noc(C)c1-c1cc(Nc2ccc(F)cc2)ncn1,inactive,
COc1ccccc1NC(=O)CSc1nc2ccccc2cc1Cc1ccccc1,inactive,
O=C(/C=C/c1ccco1)NC(=S)Nc1ccc(N2CCOCC2)c(Cl)c1,inactive,
Clc1ccccc1-c1cc(NCCN2CCOCC2)ncn1,inactive,
COc1ccc(C(=O)N2CCC3(CCN(Cc4ccc(C#N)cc4)CC3)CC2)cc1,inactive,
Cc1noc(C)c1-c1nc(NC2CCNCC2)c2ccccc2n1,inactive,
CCCCN1C(=O)C(NC(=O)C2CC2)(C(F)(F)F)C2=C1CC(C)(C)CC2=O (stereo not drawn),inactive,
COc1cc2c(cc1NC(=O)Nc1ccccc1)oc1ccccc12,10 µM (active),
CCOc1nc(NCCc2ccc(OC)c(OC)c2)nc(NC(C)(C)CO)n1,inactive,
CC(C)NC(=O)N1CC[C@@]2(CCCN(C(=O)c3cccn3C)C2)C1,inactive,
COc1cccc(CNCCc2c[nH]c3ccccc23)c1OCc1ccccc1F,0.282 µM (active),

Structure (SMILES),AC50,"activity, negative = inhibition"
O=C(O)c1ccccc1C(=O)NNc1ccc(Cl)cc1,inactive,
c1ccc(CN2CC[C@@H](CNc3ncnc4ccccc34)C2)cc1,0.794 µM (active),
O=C(c1ccco1)N1CCC2(CCN(Cc3ccccc3)CC2)CC1,3.98 µM (active),
CN1CCC(=C2c3ccccc3CC(=O)c3sccc32)CC1,7.94 µM (active) and 3.16 µM (active) and 5.01 µM (active),
CC1CSc2nc3sc4c(c3c(=O)n21)CCCC4 (stereo not drawn),inactive,
N[C@@H]1CONC1=O,inactive,
C=CCC(NCc1ccco1)c1ccc(OC)cc1 (stereo not drawn),5.01 µM (active),
O=C(CCCN1CCC(O)(c2ccc(Br)cc2)CC1)c1ccc(F)cc1,3.98 µM (active),
Cn1c(=O)c2[nH]c(SCCN3CCOCC3)nc2n(C)c1=S,,0.168% [at 11.4 µM]
Cc1cc2c(nc1C)CCCN2C[C@H](O)CN1CCCc2nc(-c3ccc(Br)cc3)ccc21,3.16 µM (active),-14.3% [at 11.4 µM]
c1ccc(-c2nc3ccccc3o2)nc1,inactive,
CO[C@H]1C[C@@H](O[C@@H]2[C@H](C)[C@H](O[C@@H]3O[C@@H](C)C[C@@H](N(C)C)[C@@H]3O)[C@H](C)C[C@]3(CO3)C(=O)[C@H](C)[C@H](O)[C@H](C)[C@H](C)OC(=O)[C@@H]2C)O[C@@H](C)[C@H]1O,inactive,
C1=C(CN2CCOCC2)COc2c1cccc2OC[C@@H]1CNCCO1,inactive,
CC(=O)c1ccc(S(=O)(=O)NC(=O)NC2CCCCC2)cc1,inactive,
CN(C)c1ccc(-c2cc(NCc3cccnc3)ncn2)cc1,inactive,
Cc1cc(N2CCN(c3nc4ccccc4s3)CC2)n2ncnc2n1,inactive,
Cc1ccc(/C=N/n2c(COc3ccccc3)n[nH]c2=S)s1,inactive,
Cc1cccc(NC2(C(F)(F)F)N=C(c3ccccc3)NC2=O)n1 (stereo not drawn),inactive,
Cc1cc(C(F)F)n2ncc(C(=O)NCc3ccccc3C(F)(F)F)c2n1,5.01 µM (active),
COc1ncc2nc(C)c(=O)n(CCc3ccccc3)c2n1,inactive,
Cc1ccc(-c2[nH]n3c(=O)c4c(nc3c2C)CCCC4)cc1,25.1 µM (active),
CCOC(=O)C1=C(C)Nc2ncnn2C1c1cccnc1 (stereo not drawn),inactive,

Structure (SMILES),AC50,"activity, negative = inhibition"
COc1cc2c3cc1Oc1cc(ccc1O)C[C@@H]1c4c(cc(OC)c(O)c4Oc4ccc(cc4)C[C@H]3[N+](C)(C)CC2)CC[N+]1(C)C,,8.34% [at 11.4 µM]
COCCCN1C(=O)C(=O)/C(=C(/O)c2ccc(OC)cc2C)C1c1cccnc1 (stereo not drawn),inactive,
Cc1ccc(-n2[nH]c(=O)c3cccnc32)cc1,inactive,
CCOC(=O)Oc1c(OC)cc(C(=O)O[C@H]2C[C@H]3CN4CCc5c([nH]c6cc(OC)ccc56)[C@@H]4C[C@H]3[C@@H](C(=O)OC)[C@@H]2OC)cc1OC,inactive,
Cn1c(=O)c2c3c(sc2n2cnnc12)CCC3,inactive,
COc1ccc(-n2cccc2C=O)cc1OC,inactive,
O=C(N/N=C/c1c[nH]c2ccc(Br)cc12)c1ccn(Cc2ccc(Cl)cc2)n1,12.6 µM (active),
CC1(C)S[C@@H]2[C@H](NC(=O)[C@H](C(=O)O)c3ccsc3)C(=O)N2[C@H]1C(=O)O,inactive,
Cc1c(-n2cc(C(=O)c3cc(Cl)ccc3O)cc(C#N)c2=O)c(=O)n(-c2ccccc2)n1C,inactive,
CC(=O)Nc1ccc2nc(C3CCCCC3)[nH]c2c1,12.6 µM (active),
FC(F)(F)c1nc(-c2ccncc2)ncc1-c1nnnn1-c1ccccc1,inactive,
CNc1cc(-c2ccccc2C(F)(F)F)ncn1,inactive,
COC(=O)c1nn(-c2ccccc2)c(=O)cc1Oc1ccccc1,inactive,
S=c1[nH]nc(C2CCCCC2)n1/N=C/c1cccs1,2.24 µM (active),
COc1ccc(N2CC(C(=O)OCC(=O)c3cccc(OC)c3)CC2=O)cc1 (stereo not drawn),inactive,
O=c1c(-c2cc(F)cc(F)c2)nc2cnc(N3CCOCC3)nc2n1C1CC1,inactive,
COc1ccc(Cl)cc1C(=O)Nn1cnc2ccccc2c1=O,inactive,
O=C(Cc1ccc(Cl)cc1)NNC(=O)Nc1cccc2ccccc12,inactive,
N/N=C1/c2ccccc2N[C@H]1OC(=O)Nc1ccccc1,3.16 µM (active),
Cc1ccc(NC(=O)CN2CCC(NC(=O)Cc3ccccc3)CC2)cc1C,inactive,
Clc1ccc2c(c1)C1=C(C(c3ccncc3)O2)C(c2ccc(Br)cc2)n2ncnc2N1 (stereo not drawn),inactive,
CCOC(=O)c1cc(-c2ccccc2)sc1NC(=O)C(C)(C)C,inactive,

Structure (SMILES),AC50,"activity, negative = inhibition"
O=S(=O)(c1ccccc1)N1CCC[C@@]2(CCN(c3cccc(-c4ccccc4)c3)C2)C1,inactive,
O=C1C(=O)N(c2cccc(Cl)c2)C(c2ccccc2[N+](=O)[O-])/C1=C(\O)c1ccccc1 (stereo not drawn),inactive,
COC(=O)N1CCC[C@@]2(CCN(c3ncccn3)C2)C1,inactive,
CC(C)c1ccc(Cn2ccc3c4c(N)nc(NC5CC5)nc4ccc32)cc1,1 µM (active),
CN(C)CCNC(=S)Nc1cccc(Cl)c1,inactive,
CC(=O)c1sc(N)c(C(=O)OC(C)C)c1C,inactive,
COc1ccc(S(=O)(=O)NCc2ccc(C(=O)N3CCN(c4ccccn4)CC3)cc2)cc1,inactive,
CC(=O)Nc1cccc(C(=O)OCc2ccc(C(=O)Oc3ccc(Cl)cc3)cc2)c1,inactive,
O=C(N/N=C/C=C/c1ccccc1)c1cc2c(ccc3ccccc32)o1,inactive,
Cc1ccc(-c2nnc(C)c(N3CC(C)OC(C)C3)n2)cc1 (stereo not drawn),inactive,
N#CCCn1c(=O)c(-c2cccc(C#N)c2)nc2cnc(N3CCOCC3)nc21,inactive,
CCCCSc1nc(C)cc(C)c1S(=O)(=O)c1ccccc1C,inactive,
C=CCn1c(P(=O)(O)c2ccccc2)nc2ccccc21,inactive,
O=C(N/N=C/c1ccc2c(c1)OCO2)/C(=C/c1ccc2c(c1)OCO2)NC(=O)c1ccccc1,inactive,
CC(C)(C)C(=O)OCOC(=O)[C@@H]1N2C(=O)[C@@H](NC(=O)[C@H](N)c3ccccc3)[C@H]2SC1(C)C,,-5.86% [at 25.6 µM]
CC(NC(=O)Cn1cnc([N+](=O)[O-])n1)c1ccccc1 (stereo not drawn),inactive,
COc1ccccc1-c1nc(NCc2cccs2)c2ccccc2n1,1 µM (active),
CC(C)(Oc1ccc(Cl)cc1)C(=O)Nc1cccnc1,inactive,
Cc1noc(C)c1C(=O)N1CCC2(CC1)CN(c1ccccc1)C2,inactive,
COc1cc(CC(=O)OC2CCOC2=O)cc(OC)c1OC (stereo not drawn),inactive,
O=C(O)/C=C/C(=O)Nc1ccc(F)cc1F,inactive,
CCCc1nnc(NC(=O)c2cccs2)s1,inactive,

Structure (SMILES),AC50,"activity, negative = inhibition"
O=c1c2ccccc2c(-c2ccc(Br)cc2)nn1Cc1ccccc1,inactive,
COc1ccc(OC)c2[nH]c(=O)c(CCNC(=O)c3ccc(S(=O)(=O)N(C)C)cc3)cc12,inactive,
O=C(C[C@@H]1C=Cc2ccccc2N1C(=O)c1ccccc1)c1ccccc1,,-16.3% [at 11.4 µM]
O=c1cnc2cnc(N3CCOCC3)nc2n1C1CC1,inactive,
CCNc1ncc2nc(-c3ccc(OC)cc3)c(=O)n(-c3ccc(OC)cc3)c2n1,inactive,
O=C(O)c1cccnc1Nc1cccc(C(F)(F)F)c1,inactive,
C=CCNC(=O)c1ccc2nc(-c3ccccc3)c(-c3ccccc3)nc2c1,inactive,
N[C@H](C(=O)O)[C@@H]1C[C@@H]1C(=O)O,inactive,
O=c1[nH]c2ccccc2n1CCCN1CCN(C(c2ccccc2)c2ccccc2)CC1,0.794 µM (active),
CCn1c(COc2ccccc2)nnc1SCC(=O)c1cccc([N+](=O)[O-])c1,inactive,
CC1=CC(=O)c2ccccc2C1=O,7.94 µM (active),
Cc1noc(C)c1-c1nccc(Nc2ccc(F)cc2)n1,inactive,
CSc1nc2n(n1)C(c1cc(Br)ccc1F)C(C(=O)N(C)C)=C(C)N2 (stereo not drawn),inactive,
O=C1[C@H]2[C@H]3[C@H](O)[C@H](O)C/C(=N/OC[C@@H](O)COCc4ccco4)[C@@H]3CC[C@@H]2C(=O)N1C[C@@H]1CCCO1,,3.77% [at 11.4 µM]
O=C(O)c1ccc(NCc2nc3cc4ccccc4cc3[nH]2)cc1,,3.49% [at 11.4 µM]
CCOC(=O)C1=C(N)n2c(s/c(=C\c3ccco3)c2=O)=C(C(=O)OCC)C1c1ccco1 (stereo not drawn),inactive,
N#Cc1cc2nc(O)c(O)nc2cc1[N+](=O)[O-],inactive,
NS(=O)(=O)c1cc2c(cc1C(F)(F)F)N[C@H](Cc1ccccc1)NS2(=O)=O,,-5.27% [at 25.6 µM]
Cc1nnc(-c2cnn(-c3ccccc3)c2N)n1Cc1ccncc1,inactive,
